From PubChem BioAssay AID1619 (SRMLSC, 2009)
The whole screen tested about 220,000 compounds, of which about 830 (0.38%) were called active. The list is a sample of the results. Results with a measured potency or affinity are listed apart. A number with no mark means an inactive call.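 Rule for the calls: active = compound inhibiting the enzyme by more than half at any dose during confirmatory dose-response retesting; inconclusive = strong single-dose inhibitors picked by rank but not retested; inactive = the rest.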

The molecules below were run against Leucine aminopeptidase (Plasmodium falciparum (isolate 3D7)) (UniProt Q8IL11) (assay: P. falciparum M17LAP inhibitors, primary screen, biochemical, fluorogenic H-Leu-NHMec substrate, 1536-well (AID 1619;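 note: plate controls were full reaction with DMSO carrier for no effect and no enzyme background for full effect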)). Conditions: recombinant M17LAP, H-Leu-NHMec fluorogenic kinetic assay; at 30 µM; active compounds read high.
Sequence of Leucine aminopeptidase (Plasmodium falciparum (isolate 3D7)) (Q8IL11 whole entry, looked up): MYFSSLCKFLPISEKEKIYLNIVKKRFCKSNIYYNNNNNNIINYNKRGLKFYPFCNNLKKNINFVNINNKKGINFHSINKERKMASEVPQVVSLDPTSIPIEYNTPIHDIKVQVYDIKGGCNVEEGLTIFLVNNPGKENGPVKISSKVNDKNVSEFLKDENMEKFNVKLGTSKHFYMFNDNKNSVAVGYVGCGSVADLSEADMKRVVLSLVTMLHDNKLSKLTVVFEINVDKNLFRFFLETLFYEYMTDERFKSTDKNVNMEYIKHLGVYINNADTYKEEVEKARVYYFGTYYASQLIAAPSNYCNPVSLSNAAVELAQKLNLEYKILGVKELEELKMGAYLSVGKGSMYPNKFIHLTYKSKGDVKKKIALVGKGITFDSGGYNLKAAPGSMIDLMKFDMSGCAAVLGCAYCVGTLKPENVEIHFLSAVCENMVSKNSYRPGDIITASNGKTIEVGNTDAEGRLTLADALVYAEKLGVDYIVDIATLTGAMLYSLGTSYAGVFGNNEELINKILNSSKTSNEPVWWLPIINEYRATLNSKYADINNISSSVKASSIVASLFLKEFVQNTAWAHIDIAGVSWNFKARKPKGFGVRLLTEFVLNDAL
CCOC(=O)Cc1n[nH]c(=O)c2ccccc12 gave an inhibition of 1.58%.
With O=C(NCc1ccccn1)c1cc(-c2ccccc2)on1 the inhibition was 8.29%.
In the case of CCOC(=O)CSc1nnc(-c2ccco2)n1-c1ccccc1, the inhibition is reported as 11.8%.
Work on CCOC(=O)CSc1nnc(-c2ccoc2C)n1-c1ccc(C)cc1 yielded an inhibition of 14.1%.
CC(C)OC(=O)CSc1nnc(-c2ccco2)n1N was tested, and the inhibition was 6.79%.
COC(=O)CSc1nnc(-c2ccco2)n1-c1ccc(C)cc1 showed an inhibition of 13.9%.
Work on Cc1ccc(OCCn2c(=O)oc3ccc(C)cc32)cc1 yielded an inhibition of 13.7%.
For Cn1c(SCC(N)=O)nnc1C1CCN(C(=O)NC2CCCCC2)CC1, the inhibition was -3.93%.
COc1ccc(OC)c(NC(=O)C2CC(C)=C(C)CC2C(=O)O)c1 (stereo not drawn) gave an inhibition of 34.4%.
Molecule COc1ccc(OC)c(NC(=O)C2CCCCC2C(=O)O)c1 (stereo not drawn) has an inhibition of 40.9%.
With COc1ccc(C(C)(C)C)cc1NC(=O)C1C2C=CC(C2)C1C(=O)O (stereo not drawn) the inhibition was 7.82%.
In the case of COc1ccc(C)cc1NC(=O)C1CCCCC1C(=O)O (stereo not drawn), the inhibition is reported as 52.8%.
Work on COc1ccc2cc(C(c3nnnn3CCc3ccccc3)N3CCCC(C)C3)c(=O)[nH]c2c1 (stereo not drawn) yielded an inhibition of 10.6%.
CCCCNS(=O)(=O)c1ccc(S(=O)(=O)N2CCC3(CC2)OCCO3)cc1 was tested, and the inhibition was -5.01%.
COC(=O)C1=C(NC(=O)COc2ccc(Cl)cc2Cl)CCS1 was tested, and the inhibition was 49.6%.
With COc1ccc(N/N=C(/C#N)S(=O)(=O)C(C)(C)C)cc1 the inhibition was 5.23%.
Molecule CC(C)(C)S(=O)(=O)/C(C#N)=N/Nc1ccc(S(C)(=O)=O)cc1 has an inhibition of 43.2%.
With CC(C)(C)c1ccc(N/N=C(\C#N)S(=O)(=O)C(C)(C)C)cc1 the inhibition was 23.4%.
In the case of CC(C)(C)S(=O)(=O)/C(C#N)=N/Nc1ccc(S(N)(=O)=O)cc1, the inhibition is reported as 16.4%.
CC(C)(C)S(=O)(=O)/C(C#N)=N/Nc1ccc(Cl)cc1 gave an inhibition of 12.6%.
Work on CC(C)(C)S(=O)(=O)/C(C#N)=N/Nc1ccc(C#N)cc1 yielded an inhibition of 19.9%.
Cn1c(SCc2ccc(Cl)cc2)nc(C(F)(F)F)cc1=O was tested, and the inhibition was -4.09%.
In the case of CCN(CC)C(=O)C(=O)c1cn(CC(=O)NCC2CCCO2)c2ccccc12 (stereo not drawn), the inhibition is reported as -6.14%.
Molecule Cc1cccc(NC(=O)c2nc[nH]c2C(=O)NCC(=O)OC(C)(C)C)c1 has an inhibition of -3.35%.
Molecule O=C(NCC1CCCO1)c1csc(Nc2cccc3ccccc23)n1 (stereo not drawn) has an inhibition of 4.77%.
O=C(COc1cccc(NC(=O)c2ccco2)c1)c1ccccc1 showed an inhibition of -14.2%.
With O=C(NCCN1CCOCC1)c1ccc(NC(=O)C2COc3ccccc3O2)cc1 (stereo not drawn) the inhibition was 3.85%.
With CCOc1ccc(-n2c(COc3ccccc3)nnc2SCC(N)=O)cc1 the inhibition was -3.38%.
Molecule Cc1ccc(NC(=O)Cn2nc(C)c3ccccc3c2=O)cc1 has an inhibition of 23.3%.
For Cc1nn(CC(=O)Nc2ccccc2)c(=O)c2ccccc12, the inhibition was 20%.
Work on Cc1scc(C(=O)NNC(=O)CCC(=O)O)c1C yielded an inhibition of 1.05%.
In the case of CC1=C(C)CC(C(=O)NNC(=O)c2ccccc2)C(C(=O)O)C1 (stereo not drawn), the inhibition is reported as 32.1%.
Work on CC1=C(C)CC(C(=O)NNC(=O)c2csc(C)c2C)C(C(=O)O)C1 (stereo not drawn) yielded an inhibition of 44.2%.
For CCNC(=S)NNC(=O)c1csc2c1CCC(C)C2 (stereo not drawn), the inhibition was -1.92%.
For CC(C)(C)C1CCc2c(C(=O)N/N=C/c3cccs3)csc2C1 (stereo not drawn), the inhibition was 1.12%.
In the case of CC(C)(C)C1CCc2c(C(=O)NNC(=O)/C=C/C(=O)O)csc2C1 (stereo not drawn), the inhibition is reported as 43.8%.
COCc1cc(C)nc(SCc2nc3ccccc3c(=O)[nH]2)c1C#N showed an inhibition of -5.07%.
In the case of CCOC(=O)c1cc(-c2ccccc2)sc1NC(=O)C(C)N1C(=O)c2ccccc2C1=O (stereo not drawn), the inhibition is reported as -1.18%.
Nc1cc(-c2ccco2)no1 showed an inhibition of -0.59%.
O=C1c2[nH]nc(-c3ccccc3O)c2C(c2ccccc2F)N1Cc1ccco1 (stereo not drawn) gave an inhibition of 16%.
O=C(C(c1ccccc1)c1ccccc1)N1CCN(c2ccccn2)CC1 gave an inhibition of 4.89%.
COc1ccc2sc(N3C(=O)CC(Cc4cccc(C)c4)C3=O)nc2c1 (stereo not drawn) was tested, and the inhibition was 29.4%.
Work on CC(=O)c1nc(N2C(=O)C3CC=C(C)CC3C2=O)sc1C (stereo not drawn) yielded an inhibition of 7.37%.
CCOC(=O)/C(=C\c1ccc([N+](=O)[O-])o1)NC(=O)c1ccccc1 showed an inhibition of -88.3%.
O=C(Cc1cn(Cc2cccc(Cl)c2)c2ccccc12)N1CCCCCC1 showed an inhibition of -20.4%.
O=c1c2c3c(sc2nc2sc(CN4CCCCC4)cn12)CCCC3 was tested, and the inhibition was -6.38%.
With N#Cc1c(NC(=O)c2ccccc2)sc2c1CCCCC2 the inhibition was 21.1%.
CC1CCc2c(sc(NC(=O)c3ccccc3C(=O)O)c2C#N)C1 (stereo not drawn) gave an inhibition of 1.93%.
N#Cc1c(NC(=O)CCC(=O)O)sc2c1CCCCC2 was tested, and the inhibition was 34.4%.
For CC(=O)Nc1sc2c(c1C#N)CCCCC2, the inhibition was -1.44%.
N#Cc1c(NC(=O)C2CCCO2)sc2c1CCCCCC2 (stereo not drawn) was tested, and the inhibition was 13.1%.
N#Cc1c(NC(=O)C2CCCO2)sc2c1CCCCC2 (stereo not drawn) gave an inhibition of -2.74%.
With N#Cc1c(NC(=O)C2CC2)sc2c1CCCCC2 the inhibition was 28.1%.
With CC1CCc2sc(NC(=S)NC(=O)c3ccccc3)c(C#N)c2C1 (stereo not drawn) the inhibition was -12%.
O=C(Nc1ccccc1NS(=O)(=O)c1ccc(F)cc1)C1CCC1 was tested, and the inhibition was 6.59%.
With COc1ccc(-c2cn(-c3ccc(SC(F)F)cc3)c3[n+]2CCC3)cc1OC the inhibition was -11.9%.
Work on O=C(CCN1C(=O)c2ccccc2C1=O)Nc1cccnc1 yielded an inhibition of 11.6%.
N#Cc1c(-c2ccccc2)ccnc1N1CCOCC1 gave an inhibition of 0.41%.
Work on CCCCC(=O)NC(c1ccc(OC)c(OC)c1)c1c(O)ccc2ccccc12 (stereo not drawn) yielded an inhibition of 5.73%.
C=CCNC(=S)Nc1cccc(N)c1 showed an inhibition of 2.22%.
With Cc1cccc(NC(=O)Cn2nc([N+](=O)[O-])c(Br)c2C)n1 the inhibition was -0.63%.
CCCn1c(/N=C/c2c[nH]c3ccccc23)nc2ccccc21 showed an inhibition of 0.08%.
In the case of CN(CCC#N)C(=O)COC(=O)/C=C/c1ccc2c(c1)OCO2, the inhibition is reported as 2.65%.
COc1ccc(C2=CC3=C(Br)C(=O)C(C)(OC(=O)C4CCCC4)C(=O)C3=CO2)cc1 (stereo not drawn) gave an inhibition of 22.1%.
Cc1sc(NC(=O)C2CCCC2)c(C#N)c1C showed an inhibition of 3.61%.
In the case of Cc1sc(NC(=O)C2CCCO2)c(C#N)c1C (stereo not drawn), the inhibition is reported as 5.77%.
In the case of CC(=O)Nc1sc2c(c1C#N)CCCC2, the inhibition is reported as -9.07%.
Work on CCOC(=O)c1c(NC(=O)C2CC(Cl)=CCC2C(=O)O)sc2c1CC(C)(C)OC2 (stereo not drawn) yielded an inhibition of 42.4%.
With CC1(C)Cc2c(sc(NC(=O)Cc3ccccc3)c2C#N)CO1 the inhibition was 20.3%.
Molecule CC(=O)Nc1sc2c(c1C#N)CCC2 has an inhibition of -2.63%.
Work on Cn1nnnc1SCC(=O)Nc1cccc(S(=O)(=O)N2CCCC2)c1 yielded an inhibition of -2.95%.
Molecule O=C(Nc1nnc(SCc2ccccc2F)s1)c1ccco1 has an inhibition of 8.78%.
For Cc1ccc(NC(=O)Nc2cccc(Cl)c2)c(C(=O)O)c1, the inhibition was -7.94%.
Work on CCOC(=O)c1ccccc1NC(=O)CN1C(=O)c2ccccc2S1(=O)=O yielded an inhibition of -15.2%.
For COc1ccc(C)cc1NC(=O)CN1C(=O)c2ccccc2S1(=O)=O, the inhibition was 11.2%.
COc1ccc(OC)c(NC(=O)CN2C(=O)c3ccccc3S2(=O)=O)c1 showed an inhibition of 23.2%.
CCC(C)NC(=O)c1ccccc1NC(=O)CN1C(=O)c2ccccc2S1(=O)=O (stereo not drawn) showed an inhibition of -2.81%.
In the case of C/C(=N\NC(=O)c1cccc(S(=O)(=O)N2CCCC2)c1)c1cccs1, the inhibition is reported as 0.78%.
O=C(CN1CCN(c2ncc(C(F)(F)F)cc2Cl)CC1)NC(=O)NCc1ccccc1 was tested, and the inhibition was -3.07%.
Work on Cn1c2c(c(=O)n3ncnc13)CCCC2 yielded an inhibition of -2.57%.
O=C(O)Cn1nnnc1SCC(=O)Nc1ccccc1F gave an inhibition of 18.7%.
In the case of Cc1ccc(OCCCC(=O)Nc2ccc(Br)cc2)cc1, the inhibition is reported as -1.62%.
In the case of Cc1ccc(NC(=O)COC(=O)c2cccnc2)cc1, the inhibition is reported as 25.2%.
Work on CCn1c(CCNC(=O)c2ccc(OC)cc2)nnc1SCC(=O)Nc1ccccc1F yielded an inhibition of 1.93%.
CCOc1ccc(NC(=O)CSc2nnc(CCNC(=O)c3ccc(OC)cc3)n2C)cc1 was tested, and the inhibition was 23.6%.
CCn1nnnc1SCC(=O)Nc1ccc(OC)cc1 gave an inhibition of 3.82%.
Molecule O=C(COC(=O)c1cccnc1)Nc1ccccc1 has an inhibition of 2.57%.
For O=C(O)CCC(=O)Nc1ccc(OCC(=O)O)cc1, the inhibition was -3.01%.
Cc1ccccc1NC(=O)NCc1ccc2c(c1)OCO2 was tested, and the inhibition was 5.21%.
O=C(c1cnsn1)N1CCN(c2ccccn2)CC1 showed an inhibition of -4.02%.
Work on Cc1nc(C(=O)O)nn1-c1ccc([N+](=O)[O-])cc1 yielded an inhibition of 0.22%.
COc1cccc([C@@H]2Oc3ccc(OC)cc3C(=O)[C@H]2OC(=O)N[C@H](C)C2CCCCC2)c1 showed an inhibition of -23.2%.
O=[N+]([O-])c1ccc2c(c1)/C(=N\O)c1ccccc1-2 gave an inhibition of 2.49%.
With CN1CCN(c2ccc(C(CC(N)=O)NC(=O)Cc3ccc(Br)cc3)cc2[N+](=O)[O-])CC1 (stereo not drawn) the inhibition was 5.26%.
Molecule O=C(N/N=C\c1ccc2c(c1)OCO2)c1ccco1 has an inhibition of 26.4%.
Work on CCCc1nnc(SCC(=O)Nc2ccc(OCC)cc2)n1N yielded an inhibition of 30.4%.
Work on O=C(CSCCO)Nc1ccc(C2CCCCC2)cc1 yielded an inhibition of 6.11%.
Work on CCCCOc1ccc(C(=O)O)cc1 yielded an inhibition of 23.4%.
For CCn1nnnc1SCC(=O)Nc1ccc(OCc2ccccc2)cc1, the inhibition was 4.99%.
Work on CCOc1ccc(NC(=O)CCC(=O)O)cc1 yielded an inhibition of 18%.
In the case of CCOc1ccc(OCC)c(NC(=O)CSCC(=O)O)c1, the inhibition is reported as 2.8%.
In the case of CCCCOc1ccc(CC(=O)NCC(=O)O)cc1, the inhibition is reported as 4.31%.
For Nn1cnnc1SCC(=O)Nc1ccc(C2CCCCC2)cc1, the inhibition was -2.76%.
